Measured values from PubChem BioAssay AID624330 (Southern Research Specialized Biocontainment Screening …, 2012).
Screen size: about 340,000 compounds; about 2,100 (0.62%) were called active.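 How the source made its calls: active means first-screen hits whose inhibition reached a set limit at any dose in the follow-up dose series; inconclusive means inhibition above the set first-screen limit but never retested; inactive means the rest.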 The list is a sample of the results. Entries with a potency or affinity are not part of this list.

Biological target: Rac GTPase-activating protein 1 (Homo sapiens) (UniProt Q9H0H5)
Sequence (Q9H0H5 whole entry, looked up): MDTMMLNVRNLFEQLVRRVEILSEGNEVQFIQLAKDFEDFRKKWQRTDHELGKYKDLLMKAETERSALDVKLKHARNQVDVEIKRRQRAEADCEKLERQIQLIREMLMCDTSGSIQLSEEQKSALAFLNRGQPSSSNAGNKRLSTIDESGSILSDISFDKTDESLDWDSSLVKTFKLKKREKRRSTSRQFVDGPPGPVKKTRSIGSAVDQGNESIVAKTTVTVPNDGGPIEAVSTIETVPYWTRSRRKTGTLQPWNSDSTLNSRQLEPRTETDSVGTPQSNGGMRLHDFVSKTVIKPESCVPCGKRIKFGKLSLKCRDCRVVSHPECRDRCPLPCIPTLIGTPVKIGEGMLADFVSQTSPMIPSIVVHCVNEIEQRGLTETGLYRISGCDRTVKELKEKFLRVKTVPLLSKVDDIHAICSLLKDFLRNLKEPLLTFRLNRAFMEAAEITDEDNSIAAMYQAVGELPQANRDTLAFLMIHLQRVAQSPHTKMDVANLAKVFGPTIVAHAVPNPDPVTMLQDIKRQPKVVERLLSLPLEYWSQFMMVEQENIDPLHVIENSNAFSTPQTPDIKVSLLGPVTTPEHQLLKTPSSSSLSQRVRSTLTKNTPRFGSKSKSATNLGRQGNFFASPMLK
Experiment: MgcRacGAP GTPase-activating activity inhibitors, confirmation, biochemical, ADP Hunter fluorescence, primary and confirmatory (AID 624330);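 further: fluorescence reports GDP produced by GAP-driven GTP hydrolysis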
Conditions: MgcRacGAP-stimulated Rac1 GTP hydrolysis, at 30 µM, active compounds read high, GST-tagged Rac1 F28L mutant substrate

inhibition, inactive:
CCOC(=O)c1c(C)[nH]c(C(=O)N/N=C/c2ccc(OC)c(OC)c2)c1C -4.46%
COc1ccc(NC(=O)c2cccc(NC3=NC4CS(=O)(=O)CC4S3)c2)cc1Cl (centres undefined) 10.8%
CCc1nnc(N/N=C\c2ccc(OC(C)=O)c(OC)c2)n1N 10.6%
CCC1(CC)C(=O)N(c2ccccc2)C(=N)N(c2ccccc2)C1=O -9.62%
N#Cc1cccc(NC(=O)CN2CCN(Cc3ccccc3)CC2)c1 10.1%
Cc1nc(N)c2c(Cc3cccc4ccccc34)nn(C(C)(C)C)c2n1 2.87%
COc1ccccc1CN(C)C(=O)c1sccc1-c1ccccc1 -0.12%
Cc1ccc(/C(N)=N/OC(=O)c2ccc3ccccc3c2)cc1 7.71%
O=C(NCCCN1CCOCC1)c1cc(-c2ccc(F)cc2)on1 5.56%
C/C(=N/NC(=O)CNC(=O)c1cccs1)c1ccc(Cl)cc1 5.28%
COc1cccc(C=Nc2cc(C)on2)c1O 10.4%
COc1cccc(C=Nc2ccc3c(c2)CCC3)c1O 6.65%
COc1ccc(N=Cc2c(O)ccc3ccccc23)cc1 14.5%
COc1ccc2c(c1)CCc1sc(NC(=O)c3ccco3)nc1-2 9.86%
Oc1ccc2ccccc2c1/C=N/c1nc2c(s1)CCCC2 16%
COc1ccc2c(c1)Cc1sc(NC(=O)c3ccccc3)nc1-2 15.1%
COc1ccc(Cl)cc1NC(=O)CN(C)C(=O)CCCNC(=O)c1ccc(Cl)cc1 -0.09%
CN(C)CCNC(=S)Nc1ccc(Cl)cc1 10.1%
CC(=O)c1ccc(OCc2cc(C(=O)N3CC[C@@H]4CCCC[C@H]4C3)no2)cc1 8.61%
COc1ccccc1NC(=O)CSc1nnc(-c2ccoc2C)n1CC1CCCO1 (centres undefined) 9.62%
CCCN(CCC)Cc1c(C(=O)N/N=C/c2ccoc2)nnn1-c1nonc1N 6.21%
S=C(NC1CCCCC1)N1CCN(C2CCCCC2)CC1 6.75%
O=C(CSc1nc(Cc2ccccc2)nc2ccccc12)Nc1nc2c(s1)CCCC2 18.2%
COc1ccc(N2CCN(C(=O)Cc3ccc(OC)c(OC)c3)CC2)cc1 21.6%
COc1ccc(N2CCN(C(=O)NCc3ccc(OC)c(OC)c3)CC2)cc1 23.4%
COc1cc(CNc2ccc(N3CCN(C(C)=O)CC3)cc2)ccc1OCc1ccc(F)cc1 28.5%
COc1cc(CNc2ccc(N3CCCC3)cc2)ccc1OCc1ccccc1 7.32%
O=C(COc1ccccc1)NCC(c1ccco1)N1CCN(c2ccccc2)CC1 (centres undefined) -2.01%
CCCCCC(=O)Nc1ccc(N2CCOCC2)c(S(=O)(=O)Nc2ccc(OC)cc2)c1 10.2%
CC(=O)Nc1c(-c2ccccc2)nc2ncccn12 16.1%
CCN(CC)C(=O)Cn1cc(C(=O)C(=O)N(C)C2CCN(C)CC2)c2ccccc21 0.15%
COc1cc(OC)c(OC)cc1/C=N/NC(=S)NCCN1CCOCC1 -4.53%
COc1cc(/C=N/NC(=S)NCCN2CCOCC2)cc(OC)c1O 15.1%
Fc1ccc(NC(=S)NCCN2CCOCC2)cc1 4.64%
S=C(NCCCN1CCOCC1)Nc1ccc(Nc2ccccc2)cc1 36.5%
COc1cc(/C=N/NC(=S)NCCN2CCOCC2)cc(OC)c1OC 7.18%
S=C(NCCN1CCOCC1)N/N=C/c1ccccc1 6.95%
O=S(=O)(c1cccc(-c2nc3ccccc3s2)c1)N1CCCC1 4.17%
Cc1cc(C(=O)N(NC(=O)C(C)C)c2ccccc2)cs1 5.75%
C=CCn1c(=O)c(C(=O)Nc2ccc(C)cn2)c(O)c2ccccc21 7.02%
CCOc1ccc(C(C(=O)NCC2CCCO2)N(Cc2ccccc2)C(=O)c2snc(C(N)=O)c2N)cc1 (centres undefined) 6.27%
C=CCc1cc(/C=N/n2cnnc2)cc(OCC)c1O 8.86%
C=CCc1cc(C=O)cc(OCC)c1O 4.85%
CSc1sc2ccccc2[n+]1CCCS(=O)(=O)[O-] 6.67%
CCC(/C=C1\Oc2ccc(OC)cc2N1C)=C\c1sc2ccccc2[n+]1CCCS(=O)(=O)[O-] 20.6%
O=C(COC(=O)c1cc(S(=O)(=O)N2CCOCC2)ccc1Cl)NCc1ccccc1 -0.98%
O=C(COC(=O)/C=C/c1ccc([N+](=O)[O-])cc1)Nc1ccc2[nH]c(=O)[nH]c2c1 8.57%
COc1ccc(Br)cc1CN(C)CC(=O)NCc1ccc(F)cc1 30.8%
COc1ccc(Br)cc1CN(C)CC(=O)NCCc1ccc(S(N)(=O)=O)cc1 -1.98%
COc1cccc(CNS(=O)(=O)c2ccc(N3CCCC3=O)cc2)c1 1.52%
Cc1ccccc1NC(=O)c1cccc(S(=O)(=O)N2CCCCC2)c1 3.86%
CC(C)C(O)(CC#CCN1CCCC1)c1ccccc1 (centres undefined) 6.41%
CCn1cc(CN2CCC(C(=O)Nc3cccc(-c4cccc(OC)c4)c3)CC2)c(C)n1 4.15%
Cc1ccc(OCCOC(=O)Cn2nc(C)c([N+](=O)[O-])c2C)cc1 7.43%
Cc1cccc(C)c1OCC(O)CN1CCN(c2ccccc2)CC1 (centres undefined) 4.36%
O=C(Oc1ccc(/C=N/n2cnnc2)cc1)c1cccc([N+](=O)[O-])c1 13.5%
Cc1cccc(C(=O)Oc2ccc(/C=N/NC(=O)Cc3ccc([N+](=O)[O-])cc3)cc2)c1 1.03%
CC1=NNC(=O)C1CC(=O)N/N=C/C(C)=C/c1ccccc1 (centres undefined) 13.2%
Cn1c(=O)c2c(nc(CN3CCCCC3)n2CCc2ccccc2)n(C)c1=O 18.6%
Cc1ccc(OCC(=O)N2CCN(S(=O)(=O)c3ccccc3[N+](=O)[O-])CC2)cc1 5.54%
COc1ccc(/C=N/NC(=O)CCCC(=O)NC2CCCCC2)cc1 2.54%
COC(=O)c1ccc(/C=N/NC(=O)CC(=O)NC2CCCCC2)cc1 -3.55%
CCCOc1ccc(/C=N/NC(=O)C(C)Sc2ccccn2)cc1OCC (centres undefined) 9.98%
COc1ccc(/C=N/NC(=O)CC(=O)NC2CCCCC2)cc1 6.51%
CN(NC(=O)Nc1ccc(Cl)cc1)c1ncc(C(F)(F)F)cc1Cl 7.17%
C=CCOc1ccc(/C=N/NC(=O)C(C)Sc2ccccn2)cc1OC (centres undefined) 6.97%
Cc1ccc(/C=N/NC(=O)NN(C)c2ncc(C(F)(F)F)cc2Cl)cc1 4.41%
COc1cc(/C=N/NC(=O)CCC(=O)NC2CCCCC2)ccc1C 9.37%
CCS(=O)(=O)N1CCC(C(=O)Nc2cc(Cl)ccc2O)CC1 6.74%
Cn1cc(CN2CCCC(C(=O)c3nccn3C)C2)c(-c2cccc(Cl)c2)n1 (centres undefined) 0.46%
COc1ccc(C)c2sc(N(CCCN(C)C)C(=O)CS(=O)(=O)c3ccc(F)cc3)nc12 2.17%
CCOC(=O)Cc1nnc(NC(=O)CSc2ccc(Cl)cc2)s1 0.78%
COc1ccc(C(=O)O/N=C(/c2ccccc2)c2ccncc2)cc1 4.95%
COc1ccc(C2C(=O)c3ccccc3C2=Nc2ccc(Br)cc2)cc1 (centres undefined) 8.86%
CCC(C)[C@H](NC(=O)OC(C)(C)C)C(=O)N/N=C/c1ccc2cc(OC)ccc2n1 (some centres undefined) 7.33%
NS(=O)(=O)c1ccc(NC(=O)COC(=O)CCCN2C(=O)c3cccc4cccc(c34)C2=O)cc1 1.26%
Cc1cc(C(=O)Nc2ccc(F)cc2F)on1 9.92%
CCn1c(SCC(=O)NCc2ccc(F)cc2)nc2c(c1=O)SC(C)C2 (centres undefined) 18%
COc1cccc(/C=N/NC(=S)NC2CC3CCC2C3)c1OC (centres undefined) -1.35%
CCOc1ccc(/C=N/NC(=O)C(OC)c2ccccc2)cc1 (centres undefined) 3.79%
COc1ccc(C=NNC(=O)CCCC(=O)NN=Cc2ccc(OC)c(O)c2)cc1O 23%
CCOc1cc(/C=N/NC(=O)C(=O)N/N=C/c2ccc(O)c(OCC)c2)ccc1O 10.8%
COc1cccc(/C=N/NC(=O)CSc2cccc3cccnc23)c1 5.24%
O=C(CSc1cccc2cccnc12)N/N=C/c1cccc(O)c1 3.05%
C=CCOc1cccc(/C=N/NC(=O)C(OC)c2ccccc2)c1 (centres undefined) 7.19%
Oc1ccc(/C=N/NC(=S)NC2CC3CCC2C3)cc1 (centres undefined) 16.9%
CCCCc1nnc(NC(=O)CN2C(=O)C3CCCCC3C2=O)s1 (centres undefined) 6.64%
O=C(N/N=C\c1cn[nH]c1-c1ccccc1)c1ccc([N+](=O)[O-])cc1 9.27%
O=S(=O)(c1ccc(Cl)cc1)N1CCN(Cc2cccnc2)CC1 2.76%
Cc1c(C(=O)N2CCN(S(=O)(=O)c3ccccc3)CC2)oc2ccc(Br)cc12 2.23%
Cc1ccccc1SCC(=O)NCC(c1ccc(F)cc1)N1CCOCC1 (centres undefined) 8.44%
N#CC1(NC(=O)CN2CCc3ccccc3C2)CCCC1 -8.1%
C#CCN1C=CC(=O)[C@@H](OC(=O)Nc2ccc(C)cc2)[C@H]1c1ccccc1Br -0.32%
O=C(O)C1C2C=CC(C2)C1C(=O)NC1CCS(=O)(=O)C1 (centres undefined) 10.3%
